For 14 compounds, growth results are on record in PubChem BioAssay (NCI).

This is part of a sample that, as a whole, favours compounds with a hit. Of some 83,000 tested, about 20% had one in any assay.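 Note: values are percent growth. 100 is the growth of untreated cells, values between 100 and 0 indicate rising inhibition; between -100 and 0 indicates cell death.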 A number with no mark means an inactive call. Active and inactive are the calls of the source. The calls were made as follows: active = growth percent below 10; inactive = the rest.

The subject of this test is MDA-MB-468 breast. The test is described as follows: NCI-60 one-dose screen, 48 h (100 = growth as untreated, 0 = no growth, -100 = all killed). As to conditions: 10 µM unless noted.
In the case of `Cc1ccc(/C(N)=N/C(N)=N/c2nc3ccccc3s2)cc1`, the growth was 88.8%.
For `CCn1c(SCc2ccc(C)cc2)nnc1-c1nn(-c2ccc(Cl)cc2Cl)c(-c2ccc(Cl)cc2)c1C` the value was 6.59% (active); for `S=C(Nc1ccccc1)N1CCCCC1`, 90.3%; for `COc1cccc(-c2nnc(COc3ccc(-c4nc5ccccc5[nH]4)cc3OC)o2)c1`, 84.6%.
For `C#CC(F)(F)[C@]1(O)CC[C@H]2[C@@H]3CCC4=CC(=O)CCC4=C3[C@@H](c3ccc(C(C)=O)cc3)C[C@@]21C` the value was 81.3%; for `O=C1C(Cl)=C(Nc2ccc3c(c2NC2=C(Cl)C(=O)c4ccccc4C2=O)C(=O)c2ccccc2C3=O)C(=O)c2ccccc21`, 5.98% (active); for `NS(=O)(=O)c1ccc(Cn2c(SCC(=O)N/N=C/c3ccccc3O)nc3ccccc3c2=O)cc1`, 52%.
For `CC(C)(C)OC(=O)N1CCN(c2ccc(N)cc2)C(=O)C1` the value was 111%.
For `CSc1nc2sc3c(c2c(=O)n1-c1ccc(C(C)C)cc1)CCC(=O)C3`, the growth was -16.5% (active).
As for `O=C1CN(Cc2ccc(C(=O)NO)cc2)C(=O)[C@@H](Cc2ccccc2)N1`, the figure is 109%.
For `O=C1Nc2ccc(C(=O)O)cc2/C1=N/c1nnc(Sc2ccccc2)s1` the value was 105%; for `N#Cc1c(N)n2c(nc1=Nc1ccc(Cl)cc1)sc1cc(Cl)ccc12`, 22.5%; for `C=CCNC(=S)N/C=C(/C(=O)c1ccccc1)c1ccccc1`, 102%.
As for `N#Cc1nc(-c2ccc(Cl)cc2)oc1N1CCC(S(=O)(=O)N2CCOCC2)CC1`, the figure is 97.5%.
